# ± gives the standard deviation of the averaged measurements. The full ranking holds about 33,000 sequences; the median of “E-score (dimensionless, -0.5 to 0.5)” is about -0.046, and the highest 2% start at about 0.36. Shown is part of a subset that was picked to be rich in the highest values.
# Tested on: T1, SpTbr T-box DNA-binding domain (GST fusion)
# T1 sequence: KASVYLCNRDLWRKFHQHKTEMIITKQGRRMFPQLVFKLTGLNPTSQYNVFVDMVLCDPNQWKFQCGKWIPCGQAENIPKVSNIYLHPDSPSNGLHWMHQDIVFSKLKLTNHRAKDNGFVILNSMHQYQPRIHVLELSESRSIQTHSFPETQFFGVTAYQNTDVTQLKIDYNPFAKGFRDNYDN
# Test: PBM E-score of 8-mer (E-score (dimensionless, -0.5 to 0.5)); Tbr is Tbrain of the sea star Patiria miniata (Pm) or the sea urchin Strongylocentrotus purpuratus (Sp); higher = stronger binding preference
# Settings: the construct has about 5 more residues each side
# Description: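 Universal protein-binding microarray (Agilent AMADID 016060, 60-bp probes with a 35-bp variable region) incubated with 200 nM GST-fused Strongylocentrotus purpuratus Tbr T-box DNA-binding domain (residues 362-554) in PBS pH 7.5. Scored for every ungapped 8-mer (given with its reverse complement) as E-score (range -0.5 to 0.5; >0.45 counts as bound) and Z-score of median probe intensity. Two replicate arrays (datasets 1 and 2).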
# 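Further: protein at 200 nM in PBS on universal double-stranded arrays.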
row,Sequence,PBM E-score of 8-mer
1,CGTGAAAA,0.329 ± 0.069
2,CCAGAAGC,-0.0847 ± 0.077
3,GAGTGCCA,0.20475 ± 0.00018
4,CACGTGTC,0.391 ± 0.014
5,CCGACACC,0.438 ± 0.0068
6,TCACACGA,0.387 ± 0.0091
7,ATGTTATA,-0.0933 ± 0.013
8,AAACCACT,-0.258 ± 0.016
9,CACCTGTC,0.431 ± 0.019
10,AGGTGTGC,0.445 ± 0.014
11,CTCGCACA,0.37 ± 0.016
12,ACAGCTCC,0.157 ± 0.0081
13,ATATGTTG,-0.00329 ± 0.071
14,CAGATGAC,-0.0314 ± 0.026
15,CTTAACAA,0.243 ± 0.0056
16,GGCGAACC,-0.141 ± 0.05
17,GCGCACCA,0.00307 ± 0.052
18,AATGTTAA,-0.0502 ± 0.052
19,AAGTGAAG,0.13 ± 0.049
20,ACCGTCAT,0.0989 ± 0.0085
21,AACCACGG,0.0188 ± 0.11
22,AGTCCATA,-0.295 ± 0.063
23,CGTGCCTA,-0.0792 ± 0.002
24,CTTGCGAA,0.343 ± 0.019
25,CCCCAGCC,-0.0674 ± 0.013
26,GGTGCGAC,0.452 ± 0.0081

row,Sequence,PBM E-score of 8-mer
1,ATATGAAT,-0.00217 ± 0.023
2,CCTCTGCA,-0.1407 ± 0.00062
3,GCCTTCGC,0.296 ± 0.0037
4,CCGGGATC,-0.0846 ± 0.051
5,CCCACCAC,-0.00552 ± 0.018
6,AGTGTGAT,0.4721 ± 0.0012
7,CTTTCTAA,-0.187 ± 0.023
8,CGGTGGCA,0.186 ± 0.053
9,AGGTGTCG,0.486 ± 0.008
10,AGCGAAAG,-0.123 ± 0.022
11,ACCCCTCT,-0.063 ± 0.085
12,AGTGTGTC,0.234 ± 0.06
13,CTACGCGA,0.0131 ± 0.01
14,AACCTCCA,-0.135 ± 0.018
15,CAAGGTGA,0.392 ± 0.0089
16,GATGCGAC,0.216 ± 0.022
17,AACACTCG,0.193 ± 0.0083
18,CAGAGATC,-0.204 ± 0.022
19,GCTAACAA,0.293 ± 0.03
20,CAGTGCGA,0.386 ± 0.0039
21,CGCAGAGA,-0.217 ± 0.082
22,ACACTTTA,0.324 ± 0.043
23,AAGGAGAT,-0.0983 ± 0.019
24,GCCCCATA,-0.112 ± 0.064
25,ACTTTTCT,0.00466 ± 0.018
26,CGCGTTTA,0.0979 ± 0.059

row,Sequence,PBM E-score of 8-mer
1,GCTAACCC,0.04 ± 0.097
2,GCACGCCA,0.0542 ± 0.013
3,GACGGGCA,-0.2934 ± 0.0011
4,GTGTGTTA,0.318 ± 0.021
5,AAGGGTAT,-0.121 ± 0.02
6,ACTGCCTA,-0.14 ± 0.028
7,ATGACACA,0.327 ± 0.033
8,AGTGAACA,0.175 ± 0.0043
9,CGCTGGCC,-0.032 ± 0.027
10,GTGGCCGA,0.0547 ± 0.071
11,CTCTTCAC,0.292 ± 0.018
12,GCCACTTA,0.244 ± 0.011
13,CGAGATCG,0.175 ± 0.058
14,AACTGACT,-0.141 ± 0.043
15,GAGGTGGA,0.06436 ± 0.00017
16,GGCGACAA,0.3676 ± 0.0007
17,CGAGTAGC,0.0635 ± 0.0055
18,CAGGACTA,-0.191 ± 0.029
19,CCAGGTGA,0.306 ± 0.012
20,CATCTCAC,0.308 ± 0.006
21,CTCACCTA,0.385 ± 0.014
22,GAGCGCTA,0.205 ± 0.021
23,AGGCGTCG,0.349 ± 0.018
24,ACACTCTC,0.3695 ± 0.0036
25,ATGTGACG,0.285 ± 0.026
26,CAAGGTGC,0.421 ± 0.0087

row,Sequence,PBM E-score of 8-mer
1,CACCACAC,0.3556 ± 0.0015
2,CCTGACCC,-0.133 ± 0.084
3,CACAAGTG,0.38 ± 0.016
4,AAGTGCTA,0.419 ± 0.014
5,CAGGTGAG,0.399 ± 0.0058
6,AATGTGTC,0.413 ± 0.012
7,ACACATTG,0.368 ± 0.01
8,CAGTGCAG,-0.179 ± 0.024
9,ACAAGTGT,0.381 ± 0.019
10,AGGTGTAG,0.3922 ± 0.0034
11,ACTGGAGA,-0.123 ± 0.052
12,ATTGTGGA,0.0374 ± 0.11
13,GTGCCATA,0.222 ± 0.024
14,ACGGTGAC,0.284 ± 0.0089
15,GGGGTCGA,-0.0352 ± 0.02
16,CACGCCTA,0.375 ± 0.016
17,CCACCCGC,0.105 ± 0.028
18,AAAAGTGA,0.169 ± 0.069
19,ACCGCTGC,0.0922 ± 0.006
20,ATCACATC,0.109 ± 0.02
21,AAGCGATA,0.2613 ± 0.002
22,CATAAGTC,-0.18 ± 0.0024
23,TGTTTCAA,-0.0693 ± 0.047
24,ATTCTCAC,0.415 ± 0.015
25,CGCTCACA,0.263 ± 0.015
26,AAGTGCCC,-0.146 ± 0.044

row,Sequence,PBM E-score of 8-mer
1,CTTCCTCC,-0.204 ± 0.065
2,CATGCTAA,0.0578 ± 0.029
3,ACGCGAAC,0.276 ± 0.003
4,ACACATAG,0.306 ± 0.018
5,ACTAGGCA,-0.204 ± 0.036
6,CGCGAAAA,0.347 ± 0.04
7,AGACAGCG,-0.00288 ± 0.048
8,GGTCTCAC,0.3458 ± 0.0029
9,GGCGGCCA,-0.156 ± 0.03
10,TCGCGAAA,0.403 ± 0.026
11,AGGCGTCA,0.41 ± 0.005
12,AACTAGGG,0.0057 ± 0.046
13,ACTTTCAA,0.0855 ± 0.0062
14,CACCTTCA,0.412 ± 0.0047
15,GTCTAGAA,-0.242 ± 0.049
16,CACCTCGC,0.439 ± 0.012
17,GAGGTGCC,0.379 ± 0.019
18,AACCATGG,-0.0415 ± 0.0021
19,GTGTAAAC,0.367 ± 0.02
20,AGGTGCCG,0.421 ± 0.0055
21,GCGGAGAA,0.059 ± 0.053
22,ACTCGCGA,0.3822 ± 0.0018
23,GGAGCTAA,-0.165 ± 0.013
24,ACCAGACT,-0.1941 ± 0.0019
25,AACCTATG,-0.15 ± 0.014
26,AGATGTGC,0.161 ± 0.011

row,Sequence,PBM E-score of 8-mer
1,AGATCCAT,-0.205 ± 0.039
2,AATGGGAA,-0.188 ± 0.032
3,CGATAGTA,-0.122 ± 0.091
4,AAAGTGAC,0.367 ± 0.032
5,CACAATCC,0.0504 ± 0.056
6,CGCTAAAC,0.187 ± 0.1
7,ACTCAATC,-0.0092 ± 0.032
8,CGTGCGGA,0.147 ± 0.028
9,CACTAGCG,0.139 ± 0.072
10,AACGCCAT,0.199 ± 0.029
11,CACACGTG,0.383 ± 0.0078
12,ACACCCCG,0.35 ± 0.018
13,CGACTGAC,0.0364 ± 0.013
14,ACATGGCA,-0.0601 ± 0.028
15,ATTTCACC,0.0204 ± 0.024
16,ATCACCAC,0.113 ± 0.004
17,AGTTGCTA,0.239 ± 0.042
18,AAGTGCTC,0.118 ± 0.051
19,AGACTGAT,-0.168 ± 0.062
20,AACGTGTA,0.135 ± 0.074
21,GAGGTGTA,0.418 ± 0.014
22,ATGTGTTG,0.381 ± 0.014
23,GCGTCGAC,0.114 ± 0.082
24,GGGGTGTA,0.167 ± 0.062
25,ACTAGGAT,-0.2518 ± 0.0023
26,ACAGCTTC,0.208 ± 0.017

row,Sequence,PBM E-score of 8-mer
1,CACCTCAC,0.444 ± 0.012
2,AAAGTGGT,0.00031 ± 0.043
3,CGCACCAA,0.2705 ± 0.0014
4,AAGTGGGG,0.177 ± 0.0055
5,GGTGTCAA,0.4808 ± 0.0038
6,AGAAGGTG,0.386 ± 0.015
7,AGTAGGTA,-0.00286 ± 0.076
8,CTCCCTTC,-0.214 ± 0.037
9,CCCGCTTC,0.139 ± 0.082
10,AAAAGATA,-0.0313 ± 0.063
11,AGCGACAC,0.332 ± 0.022
12,AGGTGGCC,0.075 ± 0.0048
13,GGGGCGCA,-0.227 ± 0.038
14,ATGCGCTC,-0.175 ± 0.02
15,GTGTGCGA,0.361 ± 0.0042
16,ACTGTTAG,0.195 ± 0.048
17,AGGGGGAT,-0.262 ± 0.033
18,ACGCCTCG,0.373 ± 0.019
19,CACCTGTA,0.331 ± 0.036
20,AGTTTCAT,-0.233 ± 0.01

# Reference: the supplement of paper PMC4166925
